# Experimental data from the supplement of paper PMC10849652.
# About 8,800 targets were measured; listed, in parts, are those with a hit and a random draw of the rest. About 0.5% of all pairs of compound and target were hits. Unmarked numbers belong to inactive results.
# Legend:
# Assay in all cases: log2 fold change, soluble protein after heating vs DMSO (PISA); higher = thermal stabilisation; K562 lysate, 10 uM; active = over 0.2 and 3.5 SD of the protein, either way, in both replicates (recomputed)
# erlotinib = compound: C#Cc1cccc(Nc2ncnc3cc(OCCOC)c(OCCOC)cc23)c1 [erlotinib]
# Procedure, shortened: (§1)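 A 30 min treatment with 10 μM compound was applied to crude K562 extract at 1 mg/mL protein in PBS pH 7.4 with 1 mM MgCl2. Heating for 3 min spanned 48°C-58°C, after which aliquots were pooled, adjusted to 0.5% NP-40 at 4°C and spun at 21,000xg for 90 min. TMTpro 16plex LC-MS/MS of the supernatant, with channel sums equalised, gave values recorded as log-two fold change in thermal stability against solvent controls, from duplicates.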
# [1] = compound: C/C(=N\NC(=O)C1=CC(=CC=C1)S(=O)(=O)N2CCOCC2)/C3=C(C=CC(=C3)Cl)O
# Procedure, shortened: as §1
# [2] = compound: C1=CC(=CC=C1C2=NC3=C(N2)C=C(C=C3)C(=O)N)OC4=CC=C(C=C4)Cl
# Procedure, shortened: as §1
# [3] = compound: C1=CC2=C(C=CC(=C2)/C=C\3/C(=O)NC(=NCC4=CC=CS4)S3)N=C1
# Procedure, shortened: as §1
# [4] = compound: C1=CC2=NC=CN=C2C=C1/C=C/3\C(=O)NC(=O)S3
# Procedure, shortened: as §1
# [5] = compound: C1=CC=C(C=C1)C2=NC(=C(N2)C3=CC=NC=C3)C4=CC(=C(C=C4)Cl)O
# Procedure, shortened: as §1
# [6] = compound: C1=CC=C2C(=C1)C3=NNC4=CC=CC(=C43)C2=O
# Procedure, shortened: as §1
# [7] = compound: C1CCN(C1)C(=O)NC2=CC=CC(=C2)NC3=NC=C(C(=N3)NCCC4=CN=CN4)Br
# Procedure, shortened: as §1
# [8] = compound: C1CN(CCC1(CC2=CC=C(C=C2)Cl)N)C3=NC=NC4=C3C=CN4
# Procedure, shortened: as §1
# IRAK-1-4 Inhibitor I = compound: C1COCCN1CCN2C3=CC=CC=C3N=C2NC(=O)C4=CC(=CC=C4)[N+](=O)[O-] [IRAK-1-4 Inhibitor I]
# Procedure, shortened: as §1
# ibrutinib = compound: C=CC(=O)N1CCC[C@@H](n2nc(-c3ccc(Oc4ccccc4)cc3)c3c(N)ncnc32)C1 [ibrutinib]
# Procedure, shortened: as §1
# [9] = compound: CC(=O)c1cnc2ccc(-c3cc(Cl)c(O)c(Cl)c3)nc2c1N[C@H]1CC[C@H](CN(C)C)CC1
# Procedure, shortened: as §1
# ralimetinib = compound: CC(C)(C)Cn1c(N)nc2ccc(-c3[nH]c(C(C)(C)C)nc3-c3ccc(F)cc3)nc21 [ralimetinib]
# Procedure, shortened: as §1
# [10] = compound: CC(C)(O)CC(=O)NCCn1ccc2ncnc(Nc3ccc(Oc4cccc(C(F)(F)F)c4)c(Cl)c3)c21
# Procedure, shortened: as §1
# [11] = compound: CC(C)C1=C2N=C(C=C(N2N=C1)NCC3=CC=CC=C3)NCCCCCCN
# Procedure, shortened: as §1
# [12] = compound: CC1=C(C(CC(=O)N1)C2=CC=C(C=C2)C(F)(F)F)C(=O)NC3=C(C=C4C(=C3)C=NN4)F
# Procedure, shortened: as §1
# [13] = compound: CC1=C(C2=C(C=C1)C(=O)C3=CC=CC=C3N2CCCN)C
# Procedure, shortened: as §1
# [14] = compound: CC1=C(C=C(C=C1)NC(=O)C2=CC(=CC=C2)C(C)(C)C#N)NC3=CC4=C(C=C3)N=CN(C4=O)C
# Procedure, shortened: as §1
# [15] = compound: CC1=C(C=C(C=C1)NC(=O)C2=CC(=CC=C2)N(C)C)NC(=O)C3=CC=C(C=C3)O
# Procedure, shortened: as §1
# [16] = compound: CC1=CC=C(C=C1)SC2=C3C=C(SC3=CN=C2)C(=O)N
# Procedure, shortened: as §1
# UniProt O75477, sequence (O75477 whole entry, looked up): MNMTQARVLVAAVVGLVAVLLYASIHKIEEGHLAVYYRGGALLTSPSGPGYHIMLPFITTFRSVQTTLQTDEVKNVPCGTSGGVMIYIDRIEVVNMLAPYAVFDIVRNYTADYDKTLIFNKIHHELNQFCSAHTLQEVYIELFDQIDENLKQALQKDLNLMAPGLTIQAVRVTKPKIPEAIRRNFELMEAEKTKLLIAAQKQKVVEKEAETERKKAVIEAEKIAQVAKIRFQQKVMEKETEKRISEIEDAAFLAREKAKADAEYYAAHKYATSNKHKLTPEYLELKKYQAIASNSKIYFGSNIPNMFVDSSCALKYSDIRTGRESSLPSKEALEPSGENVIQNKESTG
# UniProt Q9NYY8, sequence (Q9NYY8 whole entry, looked up): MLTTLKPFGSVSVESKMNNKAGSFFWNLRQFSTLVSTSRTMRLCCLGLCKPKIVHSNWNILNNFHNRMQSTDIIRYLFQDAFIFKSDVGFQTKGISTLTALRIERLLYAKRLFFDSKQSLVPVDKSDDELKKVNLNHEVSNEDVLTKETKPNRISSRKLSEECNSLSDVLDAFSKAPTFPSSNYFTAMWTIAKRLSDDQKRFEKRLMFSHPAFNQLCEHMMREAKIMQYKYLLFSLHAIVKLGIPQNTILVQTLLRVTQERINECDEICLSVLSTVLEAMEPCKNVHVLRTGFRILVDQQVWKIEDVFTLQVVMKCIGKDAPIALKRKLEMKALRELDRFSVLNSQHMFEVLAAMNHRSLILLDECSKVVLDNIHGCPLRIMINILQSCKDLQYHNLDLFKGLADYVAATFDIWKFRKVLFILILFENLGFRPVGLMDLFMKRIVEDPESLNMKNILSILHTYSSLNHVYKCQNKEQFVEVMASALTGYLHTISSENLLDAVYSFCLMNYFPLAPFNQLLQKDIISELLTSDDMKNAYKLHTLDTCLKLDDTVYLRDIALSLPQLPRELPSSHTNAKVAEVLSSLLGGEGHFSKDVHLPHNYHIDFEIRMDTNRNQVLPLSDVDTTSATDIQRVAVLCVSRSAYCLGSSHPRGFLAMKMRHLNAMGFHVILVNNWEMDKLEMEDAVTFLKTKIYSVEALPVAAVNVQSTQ
# UniProt Q96EK7, sequence (Q96EK7 whole entry, looked up): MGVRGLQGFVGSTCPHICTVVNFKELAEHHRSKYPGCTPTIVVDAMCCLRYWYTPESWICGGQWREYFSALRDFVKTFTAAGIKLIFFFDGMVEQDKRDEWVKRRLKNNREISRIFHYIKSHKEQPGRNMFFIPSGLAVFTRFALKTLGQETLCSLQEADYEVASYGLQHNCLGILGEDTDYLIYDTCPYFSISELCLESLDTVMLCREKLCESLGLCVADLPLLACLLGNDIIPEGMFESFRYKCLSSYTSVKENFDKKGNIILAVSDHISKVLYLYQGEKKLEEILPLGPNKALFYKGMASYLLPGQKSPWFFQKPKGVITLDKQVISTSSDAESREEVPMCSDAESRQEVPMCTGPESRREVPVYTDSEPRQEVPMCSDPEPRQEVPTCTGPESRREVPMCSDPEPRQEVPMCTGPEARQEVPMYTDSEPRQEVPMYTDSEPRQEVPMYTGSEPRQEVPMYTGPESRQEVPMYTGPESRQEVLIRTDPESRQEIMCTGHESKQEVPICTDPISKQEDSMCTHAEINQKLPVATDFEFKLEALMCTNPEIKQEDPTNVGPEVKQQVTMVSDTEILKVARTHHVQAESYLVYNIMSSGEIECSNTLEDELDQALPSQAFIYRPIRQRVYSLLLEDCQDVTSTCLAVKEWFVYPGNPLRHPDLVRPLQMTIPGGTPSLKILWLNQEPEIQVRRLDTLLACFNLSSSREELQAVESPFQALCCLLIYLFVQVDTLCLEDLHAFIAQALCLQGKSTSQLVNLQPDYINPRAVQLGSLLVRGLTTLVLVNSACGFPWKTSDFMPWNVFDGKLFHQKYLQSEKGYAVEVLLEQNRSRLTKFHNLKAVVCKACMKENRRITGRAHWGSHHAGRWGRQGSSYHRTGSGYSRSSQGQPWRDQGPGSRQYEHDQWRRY
# UniProt Q8TAG9, sequence (Q8TAG9 whole entry, looked up): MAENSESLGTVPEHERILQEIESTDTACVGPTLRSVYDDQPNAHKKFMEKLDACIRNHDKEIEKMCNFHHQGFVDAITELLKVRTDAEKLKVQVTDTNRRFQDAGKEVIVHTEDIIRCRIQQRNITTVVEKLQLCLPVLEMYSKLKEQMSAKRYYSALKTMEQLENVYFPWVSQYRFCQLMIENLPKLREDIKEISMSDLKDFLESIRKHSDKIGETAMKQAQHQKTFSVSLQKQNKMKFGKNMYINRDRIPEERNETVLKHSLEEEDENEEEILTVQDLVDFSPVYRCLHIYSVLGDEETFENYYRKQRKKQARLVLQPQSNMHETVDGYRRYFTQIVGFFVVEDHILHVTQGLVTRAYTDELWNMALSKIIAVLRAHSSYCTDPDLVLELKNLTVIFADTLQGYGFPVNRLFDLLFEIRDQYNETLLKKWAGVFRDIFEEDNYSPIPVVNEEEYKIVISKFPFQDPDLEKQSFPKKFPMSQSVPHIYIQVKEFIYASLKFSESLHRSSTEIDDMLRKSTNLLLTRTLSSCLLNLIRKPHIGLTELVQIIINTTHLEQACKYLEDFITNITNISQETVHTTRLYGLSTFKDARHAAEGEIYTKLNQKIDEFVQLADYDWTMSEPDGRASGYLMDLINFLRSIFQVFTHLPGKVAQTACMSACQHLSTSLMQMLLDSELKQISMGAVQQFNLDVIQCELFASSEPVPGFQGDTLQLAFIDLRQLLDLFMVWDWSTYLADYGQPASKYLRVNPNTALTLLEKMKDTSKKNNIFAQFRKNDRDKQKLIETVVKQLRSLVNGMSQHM
# UniProt P07814, sequence (P07814 whole entry, looked up): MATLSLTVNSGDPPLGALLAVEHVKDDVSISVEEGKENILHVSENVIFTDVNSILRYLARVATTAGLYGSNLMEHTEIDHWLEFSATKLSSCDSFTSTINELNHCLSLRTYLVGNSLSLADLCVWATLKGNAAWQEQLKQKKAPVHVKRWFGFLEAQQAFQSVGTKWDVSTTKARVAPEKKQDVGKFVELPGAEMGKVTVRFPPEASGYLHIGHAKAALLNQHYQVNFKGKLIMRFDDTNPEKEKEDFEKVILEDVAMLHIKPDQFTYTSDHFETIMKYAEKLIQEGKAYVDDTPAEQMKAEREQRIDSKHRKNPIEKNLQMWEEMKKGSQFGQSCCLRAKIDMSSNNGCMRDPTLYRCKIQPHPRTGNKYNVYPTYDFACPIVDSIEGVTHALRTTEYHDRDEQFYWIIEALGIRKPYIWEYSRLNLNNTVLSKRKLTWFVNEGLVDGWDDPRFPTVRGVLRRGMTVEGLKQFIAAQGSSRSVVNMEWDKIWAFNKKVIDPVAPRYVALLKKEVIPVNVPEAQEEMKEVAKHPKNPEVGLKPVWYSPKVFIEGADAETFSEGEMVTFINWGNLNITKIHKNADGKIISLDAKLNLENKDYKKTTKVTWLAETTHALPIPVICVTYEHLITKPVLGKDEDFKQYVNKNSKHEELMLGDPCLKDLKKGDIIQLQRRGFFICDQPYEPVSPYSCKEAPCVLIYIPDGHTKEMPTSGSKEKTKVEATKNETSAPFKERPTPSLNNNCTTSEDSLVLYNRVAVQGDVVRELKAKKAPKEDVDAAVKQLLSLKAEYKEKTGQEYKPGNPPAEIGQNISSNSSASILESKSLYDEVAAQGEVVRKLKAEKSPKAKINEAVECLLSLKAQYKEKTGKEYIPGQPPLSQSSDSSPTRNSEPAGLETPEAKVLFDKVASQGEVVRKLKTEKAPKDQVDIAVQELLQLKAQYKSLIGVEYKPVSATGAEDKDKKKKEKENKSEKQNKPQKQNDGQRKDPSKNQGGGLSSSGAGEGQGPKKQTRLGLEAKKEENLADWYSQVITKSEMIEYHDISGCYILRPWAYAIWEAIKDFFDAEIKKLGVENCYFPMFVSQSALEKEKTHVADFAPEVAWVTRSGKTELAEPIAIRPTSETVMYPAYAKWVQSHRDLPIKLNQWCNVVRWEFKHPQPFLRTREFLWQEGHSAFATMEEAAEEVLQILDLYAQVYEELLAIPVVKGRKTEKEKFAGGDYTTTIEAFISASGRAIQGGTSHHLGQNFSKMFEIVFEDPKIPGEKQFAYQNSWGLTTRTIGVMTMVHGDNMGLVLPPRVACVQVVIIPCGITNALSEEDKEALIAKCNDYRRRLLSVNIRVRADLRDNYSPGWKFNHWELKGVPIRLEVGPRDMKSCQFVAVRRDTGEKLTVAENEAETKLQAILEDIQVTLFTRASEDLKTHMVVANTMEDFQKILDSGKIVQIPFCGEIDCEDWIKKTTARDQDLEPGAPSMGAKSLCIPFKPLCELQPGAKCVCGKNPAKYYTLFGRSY
# UniProt Q9BPY3, sequence (Q9BPY3 whole entry, looked up): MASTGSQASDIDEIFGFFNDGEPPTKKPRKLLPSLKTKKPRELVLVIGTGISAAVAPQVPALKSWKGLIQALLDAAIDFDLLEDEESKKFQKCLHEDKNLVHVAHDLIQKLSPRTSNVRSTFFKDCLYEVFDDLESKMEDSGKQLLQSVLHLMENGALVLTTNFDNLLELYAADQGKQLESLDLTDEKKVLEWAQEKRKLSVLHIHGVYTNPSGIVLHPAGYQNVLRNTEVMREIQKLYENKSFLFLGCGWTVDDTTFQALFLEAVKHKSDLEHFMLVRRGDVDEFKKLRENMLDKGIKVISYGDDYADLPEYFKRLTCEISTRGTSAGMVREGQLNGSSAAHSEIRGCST
# UniProt O43768, sequence (O43768 whole entry, looked up): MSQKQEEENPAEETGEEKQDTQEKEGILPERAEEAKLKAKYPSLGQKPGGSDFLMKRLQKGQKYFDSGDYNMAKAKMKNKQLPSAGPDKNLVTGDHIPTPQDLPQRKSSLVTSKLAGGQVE
# UniProt O95571, sequence (O95571 whole entry, looked up): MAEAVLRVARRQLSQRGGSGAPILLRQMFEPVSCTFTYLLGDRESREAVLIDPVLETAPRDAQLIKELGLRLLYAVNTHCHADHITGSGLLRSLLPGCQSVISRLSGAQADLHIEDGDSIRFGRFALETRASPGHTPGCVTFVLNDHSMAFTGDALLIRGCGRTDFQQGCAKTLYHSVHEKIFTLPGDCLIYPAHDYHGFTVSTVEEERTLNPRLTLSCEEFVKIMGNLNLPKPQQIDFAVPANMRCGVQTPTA
Target,log2 fold change (erlotinib),log2 fold change [1],log2 fold change [2],log2 fold change [3],log2 fold change [4],log2 fold change [5],log2 fold change [6],log2 fold change [7],log2 fold change [8],log2 fold change (IRAK-1-4 Inhibitor I),log2 fold change (ibrutinib),log2 fold change [9],log2 fold change (ralimetinib),log2 fold change [10],log2 fold change [11],log2 fold change [12],log2 fold change [13],log2 fold change [14],log2 fold change [15],log2 fold change [16]
ERLIN1 (UniProt O75477),-0.031,0.123,-0.17,0.072,-0.038,0.015,-0.02,-0.015,-0.046,-0.071,0.005,0.034,-0.011,0.038,-0.007,0.044,0.005,-0.052,-0.008,0.012
FIG4 (UniProt Q92562),0.032,-0.032,-0.029,0,0.007,0.064,0.02,0.061,-0.053,0.003,0.14,-0.07,-0.01,-0.115,-0.012,-0.248,0.029,-0.093,-0.085,0.012
EP400 isoform 5 (UniProt Q96L91),0.045,0.01,-0.007,-0.023,-0.042,-0.003,-0.074,-0.027,-0.023,-0.005,-0.061,-0.018,0.02,-0.033,-0.027,0.047,-0.014,0.016,0.035,0.041
"FADS1, A0A0A0MR51",-0.006,-0.033,-0.008,0.085,-0.026,-0.012,0.05,-0.002,-0.064,-0.026,0.011,0.178,0.094,0.094,-0.003,-0.032,0.002,0.113,-0.08,-0.115
EXOC2 (UniProt Q96KP1),0.011,-0.008,-0.028,0.049,-0.008,-0.001,-0.042,-0.018,0.016,0.009,0.014,0.003,0.049,-0.027,-0.022,0.01,-0.019,0.016,0.032,0.004
ETHE1 (UniProt O95571),-0.046,-0.01,0.039,0.021,0.034,-0.007,0.012,-0.046,-0.013,-0.044,-0.029,-0.01,0.03,-0.021,-0.092,0.087,0.022,0.011,0.046,-0.042
FASTKD2 (UniProt Q9NYY8),0.028,0.041,-0.005,0.03,0.019,-0.007,-0.018,0.013,0.002,0.016,-0.008,-0.006,-0.004,-0.039,-0.013,0.003,-0.007,0.034,-0.001,0.024
FAM120B (UniProt Q96EK7),0.056,-0.032,0.036,0.035,0.02,-0.004,0.044,-0.013,0.007,0.009,0.023,-0.003,0.035,-0.013,0.031,-0.028,0.002,0.008,0.041,0.012
ENSA isoform 3 (UniProt O43768),-0.034,0.032,0,-0.013,-0.047,-0.459 (active),0.013,0.006,0.006,-0.004,0.042,0.015,-0.019,0.02,-0.013,-0.016,0.039,-0.042,-0.057,-0.01
"EED, A0A5F9ZI63",0.019,0.042,-0.033,0.017,-0.019,-0.012,0.003,0.003,0.023,0.021,-0.026,-0.018,0.008,-0.039,-0.004,0.036,-0.003,-0.016,0.042,-0.008
EXOC6 (UniProt Q8TAG9),0,-0.045,-0.062,-0.058,-0.044,0.005,-0.043,0.018,0.008,0.013,0,0.072,0.034,-0.018,-0.049,0.048,0.049,-0.022,0.042,0.01
EPRS (UniProt P07814),0.028,0.032,-0.007,0.01,0.014,0.017,-0.026,0,-0.004,-0.006,-0.018,0.002,0.01,0.026,0.02,-0.014,0.02,-0.004,0.046,0.019
FAM118B (UniProt Q9BPY3),-0.004,0.051,0.004,0.061,0.03,-0.01,-0.012,0.013,-0.004,-0.03,0.066,-0.016,0.015,-0.019,0.023,-0.01,0.012,-0.012,0.03,0.008
EMC7 (UniProt Q9NPA0),0.023,-0.011,-0.009,-0.02,-0.044,-0.011,-0.052,-0.002,0.011,0.02,-0.033,-0.001,0.008,-0.003,0.013,-0.012,0.024,0.015,-0.006,-0.032
EPN2 (UniProt O95208),0.054,-0.08,-0.001,-0.011,-0.059,-0.039,0.003,-0.003,0.007,-0.005,-0.01,-0.016,0.075,-0.004,-0.058,0.009,-0.024,0.001,0.017,-0.009
EHD2 (UniProt Q9NZN4),0.048,-0.167,-0.043,-0.063,0.012,-0.002,-0.071,-0.004,0.012,0.01,-0.004,0.035,0.054,-0.027,-0.005,0.066,0.063,0.019,0.059,0.017
